An excerpt weighted towards active compounds, which were near 2.4% of everything screened.
ABHD5 PLIN5 PPI = ABHD5-PLIN5 interaction inhibitors, primary screen, cell lysate, split luciferase complementation, luminescence; 0.78% of 360,000 active; Perilipin-5 (Homo sapiens) + 1-acylglycerol-3-phosphate O-acyltransferase ABHD5 (Homo …; Split G. princeps luciferase complementation, 4 h; inhibition, % at 4 µM;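 active = inhibition above the mean inhibition across every tested compound plus 3 SD, cut at about 22% in these data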;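 note: 0% = DMSO only wells and the 100% control is not disclosed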
CRFBP-R2 block = antagonists of CRF-BP/CRF-R2 complex, primary screen, cell-based, HEK293, calcium dye fluorescence, uHTS; CRF-induced calcium fluorescence; inhibition, % at 11.8 µM; 0.59% of 350,000 active;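 active = inhibition of the ligand-induced calcium signal above about 50% at the single tested concentration, limit read from the data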
TLR4 MyD88 comp = inhibitors of TLR4-MyD88 association in cells, primary screen, cell-based, HeLa CL3-4, BLA complementation, FRET ratio; Toll-like receptor 4 (Homo sapiens) + Myeloid differentiation primary response protein …; 0.18% of 200,000 active; HeLa CL3-4 TLR4/MyD88 BLA complementation; inhibition, % at 8.4 µM; in the data active = inhibition above about 25%;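 note: 0% = vehicle and 100% = reference inhibitor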
Target sequence (O00206 whole entry, looked up): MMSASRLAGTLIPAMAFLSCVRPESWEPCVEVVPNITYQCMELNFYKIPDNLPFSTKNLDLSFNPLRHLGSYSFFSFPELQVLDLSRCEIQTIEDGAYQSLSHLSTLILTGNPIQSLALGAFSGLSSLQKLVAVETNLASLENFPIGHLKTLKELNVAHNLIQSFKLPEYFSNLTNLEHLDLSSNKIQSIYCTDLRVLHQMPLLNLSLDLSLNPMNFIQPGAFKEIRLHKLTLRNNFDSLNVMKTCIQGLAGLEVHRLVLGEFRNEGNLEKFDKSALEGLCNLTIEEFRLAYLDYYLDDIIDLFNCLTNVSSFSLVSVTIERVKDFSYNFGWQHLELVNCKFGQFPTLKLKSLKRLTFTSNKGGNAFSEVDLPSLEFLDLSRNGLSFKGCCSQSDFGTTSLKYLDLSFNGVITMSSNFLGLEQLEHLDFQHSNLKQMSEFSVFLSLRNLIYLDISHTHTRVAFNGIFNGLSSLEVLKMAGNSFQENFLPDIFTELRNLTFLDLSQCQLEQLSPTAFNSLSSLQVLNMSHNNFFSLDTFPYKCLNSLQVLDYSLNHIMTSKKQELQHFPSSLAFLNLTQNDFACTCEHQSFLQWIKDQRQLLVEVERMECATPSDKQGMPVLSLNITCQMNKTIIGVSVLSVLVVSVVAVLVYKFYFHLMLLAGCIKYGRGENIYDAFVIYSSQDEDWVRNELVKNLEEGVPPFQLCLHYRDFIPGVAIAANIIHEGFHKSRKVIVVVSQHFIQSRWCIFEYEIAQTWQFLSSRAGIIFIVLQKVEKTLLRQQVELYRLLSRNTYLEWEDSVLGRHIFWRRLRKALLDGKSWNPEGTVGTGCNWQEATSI
Target sequence (Q99836 whole entry, looked up): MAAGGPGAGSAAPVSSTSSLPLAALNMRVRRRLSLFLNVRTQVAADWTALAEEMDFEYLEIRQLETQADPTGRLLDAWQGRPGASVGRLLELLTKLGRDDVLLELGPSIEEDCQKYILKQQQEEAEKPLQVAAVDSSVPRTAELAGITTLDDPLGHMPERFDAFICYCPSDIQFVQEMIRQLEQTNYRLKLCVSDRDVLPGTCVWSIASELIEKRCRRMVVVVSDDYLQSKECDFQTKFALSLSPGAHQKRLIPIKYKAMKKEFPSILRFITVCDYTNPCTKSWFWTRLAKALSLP
TLR9-MyD88 block = inhibitors of TLR9-MyD88 association in cells, primary screen, cell-based, CHO, BLA complementation, fluorescence; CCF4 FRET ratio; inhibition, % at 4.98 µM; 0.21% of 340,000 active; Toll-like receptor 9 (Homo sapiens) + Myeloid differentiation primary response protein …; AID 504734, 2011;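 active = inhibition above the mean over all tested compounds plus 3 SD, cut at about 21% in these data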;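 note: 0% = DMSO only wells and 100% = clavulanate BLA inhibitor control wells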
HTR2A ag = mouse Htr2a agonists via beta-arrestin recruitment, primary screen, cell-based, luminescence. 5-hydroxytryptamine receptor 2A (Mus musculus), P35363. CHO-K1 mHTR2A beta-arrestin complementation; percent of 30 µM serotonin response. 0.66% of 360,000 active. AID 624169, 2012. activation, % at 7.6 µM;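 active = activation above a run cutoff, the mean activation of all tested compounds plus 3 SD, cut at about 14% in these data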;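 note: 0% = plate median of compound wells and 100% = 30 µM serotonin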
NOD2 RIPK2 PPI = NOD2-RIPK2 binding disruptors in cells, primary screen, fluorescence, CHO cells, BLA complementation | inhibition, % at 4.98 µM | CCF4 ratio | Receptor-interacting serine/threonine-protein kinase 2 (Homo sapiens), O43353 | AID 624267, 2012 | 0.38% of 360,000 active; in the data active = inhibition above about 21%;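 note: 0% = vehicle only and 100% = reference blocker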
Starred values were filed as active, the others as inactive; / = not tested or not shown.

SMILES | ABHD5 PLIN5 PPI | CRFBP-R2 block | TLR4 MyD88 comp | TLR9-MyD88 block | HTR2A ag | NOD2 RIPK2 PPI
CCN1CCN(C(=O)C2=CC(c3ccc(OC)cc3)=NS(=O)(=O)N2C)CC1 | -1 | 63* | / | 1 | 5 | -12
COCCCNC(=O)C[C@@H]1C[C@@]2(C(=O)OC)CCCCC=C2N(CCc2ccc(OC)c(OC)c2)C1=O | 8 | / | / | / | 2 | -22
O=C(C[C@@H]1CC[C@@H]2[C@H](COC[C@H](O)CN2S(=O)(=O)c2ccccc2)O1)Nc1ccccc1 | -3 | / | / | / | -4 | -11
CCOC(=O)C1=C(C)c2ccccc2N(C(=O)OC)C1(C)C(=O)OCC (stereo not drawn) | 30* | -16 | / | 11 | -2 | 4
COC(=O)c1cc(C(=O)Nc2cc(C)ccn2)cc([N+](=O)[O-])c1 | 3 | 34 | 3 | 10 | 15* | -6
O=C1C(=Cc2cccs2)C(=O)c2ccccc21 | 14 | 55* | 16 | 8 | 9 | 5
Brc1ccc2nc(C3CCCCC3)c(Cc3ccsc3)n2c1 | 2 | / | / | / | -4 | -11
COc1ccc(C(=O)Nc2oc(-c3ccccc3)c(-c3ccccc3)c2C#N)cc1 | -3 | 6 | -2 | 12 | -2 | -8
CC(C)(C)OC(=O)NC(Cc1ccccc1)C(=O)N1CCC(C(=O)NCC(=O)Nc2ccc(F)cc2)CC1 (stereo not drawn) | 5 | 67* | / | -14 | 2 | -4
COc1ccc(/C=C/C(=O)Nc2cc(C)on2)cc1 | 3 | -15 | 5 | -9 | -4 | -6
COc1ccc(S(=O)(=O)N(c2onc(C)c2Cl)S(=O)(=O)c2ccc(OC)cc2)cc1 | 9 | 51* | 5 | -2 | -2 | -7
CCCCn1c(SCc2c(C)noc2C)nc2cc(S(N)(=O)=O)ccc21 | 1 | 54* | 5 | 3 | 5 | 2
COc1ccc2c(c1)CCO[C@]21O[C@H](CCO)C[C@H](O)[C@H]1O | 0 | 15 | / | -6 | 3 | -1
Cc1ccc2c(cnn2C(=O)CCC(=O)N2CCCCC2)c1 | 4 | 71* | / | 1 | 1 | 3
COc1ccc(NC(=S)NCc2cccnc2)cc1 | -3 | 92* | -3 | -2 | -2 | 2
CC(C)(C)C(=O)NC(=S)NCCc1ccccc1 | 0 | 51* | 14 | 4 | 0 | -7
Cc1cccc(N2CCN(S(=O)(=O)c3ccc(Cl)nc3)CC2C)c1 (stereo not drawn) | 0 | 76* | / | -8 | -3 | 3
CCCCN(C=O)c1c(CC)nc2c(OCc3ccc(S(C)(=O)=O)cc3)cccn12 | 0 | / | / | / | -2 | -6
CC(C)(C)n1nc2c(c1NC(=O)Cc1ccccc1)CS(=O)(=O)C2 | 3 | 55* | -16 | 10 | 6 | 1
COC(=O)c1ccc2nc(C3CCCCC3)c(Cc3ccccc3C(F)(F)F)n2c1 | -2 | / | / | / | -3 | -15
O=C(CCOc1ccccc1)Nc1ccc([N+](=O)[O-])cc1 | -8 | 67* | -8 | -7 | 4 | -7
O=C(Nc1ccc(S(=O)(=O)Nc2ccnn2-c2ccccc2)cc1)C(F)(F)F | -5 | 2 | / | -1 | 0 | 0
O=C(c1cccs1)N1CCN(c2ccccc2)CC1 | 0 | 7 | 9 | 5 | -1 | -11
CC1(c2ccccc2)CC(C)(C)N2C(=O)C3(C(C#N)=C(N)Oc4cc(O)ccc43)c3cccc1c32 (stereo not drawn) | -12 | 116* | -7 | -1 | 34* | -3
O=C(NNC1=C(C(=O)C(F)(F)F)CCC1)c1cccc(Cl)c1 | -9 | 55* | -1 | 1 | -4 | -1
SMILES | ABHD5 PLIN5 PPI | CRFBP-R2 block | TLR4 MyD88 comp | TLR9-MyD88 block | HTR2A ag | NOD2 RIPK2 PPI
CCc1nc2ccc(C(=O)NCCc3ccc(OC)c(OC)c3)cc2nc1CC | -1 | -4 | / | -6 | 3 | 4
COc1ccc(-c2c(C#Cc3ccc(N(C)C)cc3)c3ccccc3n2C)cc1 | -7 | 7 | / | -1 | -7 | -1
COc1cc(/C=C2\C(=O)N(c3ccc(NC(C)=O)cc3)N=C2c2ccccc2)ccc1O | -30 | 68* | -1 | -1 | -1 | 1
CCN1C(=O)/C(=C\C=C\c2ccccc2[N+](=O)[O-])SC1=S | 5 | 69* | 2 | 2 | -2 | 0
Cc1ccc(S(=O)(=O)N2[C@@H](Cc3ccccc3)CO[C@H]2CC(=O)c2ccc(F)cc2)cc1 | -11 | / | / | / | -8 | 4
Oc1ccc2ccccc2c1CN1CCN(C/C=C/c2ccccc2)CC1 | 5 | -4 | / | 0 | -8 | 6
Cc1ccc(NC(=O)CCn2cc(C(F)(F)F)ccc2=O)cc1 | -4 | 122* | / | / | 2 | -25
Cc1ccc(-c2ccc(/C=N/NC(N)=S)o2)cc1 | -4 | -15 | / | -5 | -3 | 4
COc1ccc(NC(=S)Nc2ccc3nsnc3c2)cc1 | 23* | -14 | 22 | 14 | 5 | -1
CCOC(=O)c1nnn(CC(=O)N2N=C(c3ccccc3)CC2c2ccccc2)c1C(=O)OCC (stereo not drawn) | -2 | 71* | 2 | -10 | -4 | 5
CC(/C=C/c1ccccc1)=N/NC(=O)CNC(=O)c1ccc2c(c1)OCO2 | 4 | 72* | -11 | 1 | 10 | -2
CCOC(=O)c1c(CC(C)C)csc1NC(=O)c1ccccc1C(=O)O | -1 | 13 | / | -3 | 0 | 4
Cc1nn(C(C)C(=O)O)c(=O)c2ccccc12 (stereo not drawn) | 2 | 57* | -2 | 3 | 5 | -2
Cc1nn(-c2ccccc2)c(C)c1NC(=O)COC(=O)c1ccccc1OC(F)F | -3 | 58* | / | 1 | 6 | -22
Cc1ccc(N(C(=O)Cn2nnc(-c3ccccc3)n2)C(C(=O)NC2CCCCC2)c2ccccn2)cc1C (stereo not drawn) | 1 | 56* | -1 | 5 | 6 | -5
CC1(C(=O)NS(=O)(=O)c2ccccc2OC(F)(F)F)CCN1C(=O)c1ccccc1 (stereo not drawn) | 10 | / | / | / | 3 | -9
CC1=CN2C(=NC(=O)CC2(C)C(=O)N(CC(=O)NC2CCCC2)c2ccccc2C)C=C1 (stereo not drawn) | -8 | 54* | 10 | -1 | -1 | -2
COc1cccc(NC(=O)c2cc3c(=O)n4ccccc4nc3n(CC(C)C)c2=N)c1 | 3 | -10 | 4 | 8 | 4 | 12

Source: PubChem (several laboratories)
